Test in all cases: NCI-60 one-dose screen, 48 h (100 = growth as untreated, 0 = no growth, -100 = all killed)
What all share (conditions): 10 µM unless noted

In assay [1] the test system is NCI-H23 lung.
Assay [2] concerns NCI-H226 lung.
The test system of assay [3] is NCI-H322M lung.
In assay [4] the test system is HOP-62 NSCLC.
Assay [5] concerns NCI-H460 lung.
Assay [6] relates to HOP-92 NSCLC.
Assay [7] has as its system NCI-H522 lung.
Assay [8] deals with A549/ATCC NSCLC.
Assay [9] has as its system 786-0 renal.

SMILES strings stand for the structures. Compounds without any hit were thinned out: in the full panel of roughly 83,000, 20% have a hit.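 Treatment: one concentration, 48 hours, 96-well format. Scoring: percent growth, with anything below 10 considered active.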 Unmarked numbers belong to inactive results. Calls of active or inactive are those of the source.

Results on 15 compounds are retold here after PubChem BioAssay (NCI).

As for `CCN(CC)CCCC(C)NCc1ccccc1` (stereo not given), the growth in assay [1] is 101%; in assay [2] it was 109%; in assay [3], 88.1%; in assay [4] it was 108%; in assay [5], 106%; in [6] it was 85.1%. The growth in assay [7] was 73.3%; in assay [8], 99.5%; in [9], 89.8%.

For `O=C(/C=C/C12c3ccccc3C(c3ccccc31)C1C(=O)N(c3ccccc3)C(=O)C12)c1ccccc1` (stereo not given), the growth in assay [1] was 5.23% (active); in [2] it was -27.4% (active); in assay [3], 12.9%; in assay [4], 28.7%; in assay [5], -41.3% (active); in [6] it was -6.42% (active). Besides, the growth in assay [7] is 16.7%; in [8] it was 20.5%; in [9], 3.15% (active).

As to `C=C(C=O)C1CCC2(C(=O)O)CCC3(C)C(CCC4C5(C)CCC(O)C(C)(C)C5CCC43C)C12` (stereo not given), the growth is -52.1% (active) in assay [1]; 5.95% (active) in assay [2]; 31.3% in assay [3]; 14.8% in [4]; -12.8% (active) in assay [5]; 67.1% in assay [6]. For the same compound, the values for the growth in assay [7], in assay [8] and in assay [9] were 24.2%, 34.1% and -37.3% (active), respectively.

In the case of `c1ccc2[nH]c(SSc3nc4ncncc4[nH]3)nc2c1`, the growth is 32.1% in [1]; 57.6% in [2]; 73.5% in [3]; 21.2% in [4]; 42.7% in assay [5]; 27.5% in assay [6]. Moreover, the growth in assay [7] was 35.6%; in assay [8], 80%; in [9], 16%.

Consider `COc1cc2c(cc1OC)-c1ccc3cc4c(cc3c1N(CCCN1CCCCC1)C2)OCO4`, for which the growth was 70.4% in [1]; 75.8% in [2]; 63.6% in assay [3]; 56% in assay [4]; 29.1% in assay [5]; 23.2% in assay [6]. Also, the growth in [7] was 41.6%; in assay [8] it was 49.5%; in [9], 40.1%.

`c1ccc(-c2oc3ccccc3c2-c2ccccc2)cc1`: the growth in assay [1] is 90.2%; in assay [2], 88.3%; in [3], 95.8%; in [4] it was 105%; in [5] it was 99.8%; in assay [6] it was 89.5%. For the same compound, the growth was 83% in assay [7], 97.2% in [8] and 98.8% in assay [9].

`N#C/C=C(\c1ccc([N+](=O)[O-])cc1)n1nnc2cc(Cl)c(Cl)cc21`: the growth is 40.8% in assay [1]; 39.7% in assay [2]; 46.1% in [3]; 31.2% in assay [4]; -8.66% (active) in [5]; 45.2% in [6]. Moreover, the growth in assay [7] was 2.18% (active); in [8], 53.2%; in [9], -26.7% (active).

For the compound `CN(C)c1ccc(/C=N/NC(=O)COc2cc(=O)n(C)c3ccccc23)cc1`, the growth in assay [1] is 93.5%; in assay [2] it was 105%; in [3], 105%; in assay [4], 95.7%; in assay [5], 110%; in assay [6], 93.5%. In addition, the figures for the growth in assay [7], in assay [8] and in assay [9] were 96.7%, 110% and 105%, respectively.

Turning to `C=CC(=O)N[C@@H](Cc1ccc(-c2cc(Cl)cc(Cl)c2)cc1)[C@@H](O)[C@H](O)C(=O)O`, the growth in assay [1] was 99.9%; in [2], 84.9%; in assay [3], 105%; in assay [4], 79%; in [5] it was 105%; in assay [6], 93.9%. For the same compound, the growth is 67.7% in [7], 79% in [8] and 98.6% in [9].

Consider `CCOc1cc(N)ccc1C(=O)NCCCN(CC)CC`, for which the growth is 87.9% in assay [1]; 93.6% in [2]; 100% in [3]; 98.3% in assay [4]; 110% in [5]; 90.6% in [6]. The growth in assay [7] was 98.2%; in assay [8] it was 104%; in assay [9] it was 100%.

Regarding `CCCCCCCC/C=C\CCCCCCCC(=O)Oc1cccc2cccnc12`, the growth is 105% in assay [1]; 97% in assay [2]; 97.6% in [3]; 96.4% in [4]; 96.1% in assay [5]; 236% in assay [6]. The growth is 71% in assay [7], 101% in [8] and 105% in assay [9].

As for `CN1C[C@@H](c2ccc(Cl)cc2)[C@]2(NC(=S)N(c3ccc(F)c(Cl)c3)C2=O)[C@@]12C(=O)NC1C=CC(Cl)=C[C@H]12` (stereo not given in full), the growth in [1] was 51.9%; in [2], 59.8%; in [3] it was 74.6%; in [4] it was 79.8%; in assay [5], 32.8%; in assay [6], -7.71% (active). Besides, the growth is 43.2% in assay [7], 53% in assay [8] and -68% (active) in assay [9].

As to `CCN(CC)CC(O)CNc1c2ccc(Cl)cc2nc2ccc(OC)cc12` (stereo not given), the growth in [1] is -39.1% (active); in assay [2], 46.7%; in [3], -27.1% (active); in [4], -47.1% (active); in assay [5] it was 0.742% (active); in [6], -13.9% (active). Besides, the growth in [7] is -65.7% (active); in assay [8] it was -72.9% (active); in assay [9], -16.1% (active).

In the case of `CCOC(=O)c1c(C)[nH]c(C(=O)CCC(=O)OC)c1C`, the growth in assay [1] was 98.3%; in assay [2], 95.8%; in assay [3], 98.5%; in assay [4], 98.7%; in [5], 110%; in assay [6] it was 84.6%. Moreover, the growth in assay [7] is 72.5%; in assay [8] it was 93.3%; in assay [9], 92.9%.

Take `NS(=O)(=O)Oc1ccc(NC(=O)C23CC4CC(CC(C4)C2)C3)cc1Cl`: the growth in assay [1] is 101%; in assay [2], 91.3%; in assay [3], 104%; in assay [4], 92.1%; in assay [5], 103%; in [6] it was 87.6%. Also, the results for the growth in assay [7], in assay [8] and in [9] were 75.8%, 93.7% and 98.2%, respectively.
